Measurements from PubChem BioAssay (NCATS).
Inconclusive results are not listed. Unless noted, the call rests on the fitted dose curve; in most records, active means well fitted curve in either direction with a large enough effect (not every such curve was filed as active); inconclusive means small, poorly fitted or top-dose-only effect, or another doubt; inactive means flat fitted curve, though single readings scatter.

Columns and labels:
[1] = AP1 Signaling Pathway (AID 357); settings: ME-180 AP-1-bla reporter, EGF-induced, beta-lactamase ratio, 5 h; at 17.2 µM (top of the series) unless noted;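 further: ME-180 reporter cells stimulated with EGF at its EC50 level; on the % scale 0 is the no-effect control and ±100 the full control effect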
Summary of the method: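 Titration-series screen for positive or negative modulators of EC50 EGF-induced signaling in ME-180 cells carrying an AP-1-driven beta-lactamase reporter. After 5 hours at 37 degrees Celsius, CCF4 460nm/530nm emission ratio gave %Activity; AC50 values derived.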

[2] = NFAT Signaling Pathway (AID 444); settings: Jurkat NFAT-bla M1, carbachol, beta-lactamase ratio, 5 h; at 17.2 µM (top of the series) unless noted;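 further: carbachol stimulus at about its EC50 of 1 µM final; on the % scale 0 is the no-effect control and ±100 the full control effect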
Summary of the method: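 Jurkat cells with NFAT-driven β-lactamase reporter and co-expressed M1 receptor, stimulated with carbachol (final 1 uM, ~EC50), compound titration, 5 h at 37 °C. CCF4 loaded 1 h at RT; 460/530 nm ratio gave %activity and AC50.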

[3] = Stat Signaling Pathway (AID 446); settings: ME-180 SIE beta-lactamase reporter, IL-6 stimulated, 5 h; at 17.2 µM (top of the series) unless noted;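 further: ME-180 cervical cancer cells given 40 pM IL-6 alongside compound; SIE-controlled beta-lactamase reporter measured as 460/530 nm FRET emission ratio; on the % scale 0 is the no-effect control and ±100 the full control effect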
Summary of the method: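 Reporter line: ME-180 cervical carcinoma, SIE-beta-lactamase. Treatment: compound with 40 pM IL-6, 5 hrs, 37 C, in low-serum OPTI-MEM with 10 mM HEPES pH 7.3. Detection: 460/530 nm fluorescence.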

[4] = molecular target: Glucocorticoid receptor (Homo sapiens) (UniProt P04150); assay: GR-GFP Redistribution (AID 450;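 active means compounds whose dose series gives a full or clear partial fitted curve of increased nuclear translocation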; further: potency means the concentration at half of the fitted maximal effect)
Sequence of Glucocorticoid receptor (Homo sapiens) (P04150 whole entry, looked up): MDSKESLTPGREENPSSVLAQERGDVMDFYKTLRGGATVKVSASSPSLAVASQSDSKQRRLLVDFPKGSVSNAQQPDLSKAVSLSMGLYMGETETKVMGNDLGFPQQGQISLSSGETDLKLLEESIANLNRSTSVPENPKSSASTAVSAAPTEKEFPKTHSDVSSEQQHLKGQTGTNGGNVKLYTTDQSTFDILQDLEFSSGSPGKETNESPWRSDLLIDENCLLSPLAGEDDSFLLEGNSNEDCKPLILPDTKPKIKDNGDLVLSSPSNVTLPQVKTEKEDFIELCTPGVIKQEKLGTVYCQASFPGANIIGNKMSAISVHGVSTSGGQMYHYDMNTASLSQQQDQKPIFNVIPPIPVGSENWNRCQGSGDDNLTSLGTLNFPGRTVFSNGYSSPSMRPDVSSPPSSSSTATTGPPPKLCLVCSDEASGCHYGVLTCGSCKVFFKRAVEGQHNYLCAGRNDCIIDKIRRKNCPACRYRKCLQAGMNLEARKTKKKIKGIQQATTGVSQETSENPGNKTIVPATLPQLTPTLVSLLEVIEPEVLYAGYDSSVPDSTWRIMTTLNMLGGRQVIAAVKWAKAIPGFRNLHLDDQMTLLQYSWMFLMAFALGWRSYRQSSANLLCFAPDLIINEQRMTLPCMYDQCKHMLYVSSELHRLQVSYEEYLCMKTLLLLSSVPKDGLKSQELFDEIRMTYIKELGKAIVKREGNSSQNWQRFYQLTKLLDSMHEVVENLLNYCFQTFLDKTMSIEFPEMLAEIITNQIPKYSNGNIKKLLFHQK

COC(=O)Sc1nc(N2CCOCC2)c2c(c1C#N)CC(C)(C)OC2
inactive: activity change, negative = inhibition [1] -17.4% | activity change, negative = inhibition [2] -7.69% | activity, negative = inhibition [3] -18.3% | Potency [4] > 20.6 µM

Cn1c(N)c(C#N)c2c(c1=S)CSC(C)(C)C2
inactive: activity change, negative = inhibition [1] 1.02% | activity change, negative = inhibition [2] -25.2% | activity, negative = inhibition [3] -2.98% | Potency [4] > 20.6 µM

CCOC(=O)c1c(C)n(C)c2ccc(OC)c(NC(=O)CN3CCN(Cc4ccccc4)CC3)c12
inactive: activity change, negative = inhibition [1] -11% | activity change, negative = inhibition [2] -8.48% | activity, negative = inhibition [3] -7.51% | Potency [4] > 20.6 µM

COC(=O)CSc1ncnc2c1sc1nc(-c3ccco3)c3c(c12)CC(C)(C)OC3
inactive: activity change, negative = inhibition [1] -2.46% | activity change, negative = inhibition [2] -26.7% | activity, negative = inhibition [3] -10.8% | Potency [4] > 20.6 µM

CCOC(=O)C1=C(c2ccccc2)NC(SCC(=O)Nc2ccccc2C)=C(C#N)C1c1ccco1 (stereo not given)
inactive: activity change, negative = inhibition [1] -1.47% | activity change, negative = inhibition [2] -6.28% | activity, negative = inhibition [3] -9.31% | Potency [4] > 20.6 µM

O=C(NCCN1CCOCC1)c1cc2n(n1)C(C(F)(F)F)CC(c1ccc(F)cc1)N2 (stereo not given)
inactive: activity change, negative = inhibition [1] 2.33% | activity change, negative = inhibition [2] 0.228% | activity, negative = inhibition [3] 8.95% | Potency [4] > 20.6 µM

COc1cc(C2C(C(=O)c3cccs3)=C(O)C(=O)N2c2cc(C)on2)ccc1O (stereo not given)
inactive: activity change, negative = inhibition [1] -2.96% | activity change, negative = inhibition [2] 0.425% | activity, negative = inhibition [3] -6.54% | Potency [4] > 20.6 µM

CSc1cc(C)nc(N(C)C(C)=O)n1
inactive: activity change, negative = inhibition [1] 16.9% | activity change, negative = inhibition [2] -4.07% | activity, negative = inhibition [3] -0.18% | Potency [4] > 20.6 µM

COc1ccc(/C(O)=C2/C(=O)C(=O)N(CCCN(C)C)C2c2ccc(C)o2)cc1Cl (stereo not given)
inactive: activity change, negative = inhibition [1] 9.2% | activity change, negative = inhibition [2] -6.18% | activity, negative = inhibition [3] 3.77% | Potency [4] > 20.6 µM

COc1cc(-n2c3nc4ccccc4nc3c3c(=O)n(Cc4ccco4)cnc32)cc(OC)c1OC
inactive: activity change, negative = inhibition [1] -7.36% | activity change, negative = inhibition [2] -5.5% | activity, negative = inhibition [3] 3.4% | Potency [4] > 20.6 µM

CCCCSc1nc(O)c(C2OC(=O)c3c2ccc(OC)c3OC)c(=O)n1C (stereo not given)
inactive: activity change, negative = inhibition [1] -4.1% | activity change, negative = inhibition [2] 1.82% | activity, negative = inhibition [3] -7.44% | Potency [4] > 20.6 µM

CCNC(=O)N(C)c1nncnc1C(=O)NC
inactive: activity change, negative = inhibition [1] 5.47% | activity change, negative = inhibition [2] 2.38% | activity, negative = inhibition [3] -6.45% | Potency [4] > 20.6 µM

CCCCCOC(=O)C(C)c1c(C)[nH]c(=S)[nH]c1=O (stereo not given)
inactive: activity change, negative = inhibition [1] 7.28% | activity change, negative = inhibition [2] 6.16% | activity, negative = inhibition [3] -4.24% | Potency [4] > 20.6 µM

COc1cccc(OC)c1OCCN1CCN(C(=O)c2ccco2)CC1
inactive: activity change, negative = inhibition [1] 17.1% | activity change, negative = inhibition [2] -6.56% | activity, negative = inhibition [3] 11.8% | Potency [4] > 20.6 µM

c1ccc(Cc2nnc3n2CCCCC3)cc1
inactive: activity change, negative = inhibition [1] -5.05% | activity change, negative = inhibition [2] -13.9% | activity, negative = inhibition [3] 5.83% | Potency [4] > 20.6 µM

COC(=O)c1ccccc1N1C(=O)[C@@H]2C(c3ccc(Br)cc3)=NO[C@@H]2C1=O
inactive: activity change, negative = inhibition [1] 11.9% | activity change, negative = inhibition [2] 19.8% | activity, negative = inhibition [3] 7.92% | Potency [4] > 20.6 µM

COc1ccccc1N(O)C1CC(=O)N(c2ccc(F)cc2)C1=O (stereo not given)
inactive: activity change, negative = inhibition [1] -0.204% | activity change, negative = inhibition [2] -3.85% | activity, negative = inhibition [3] 1.38% | Potency [4] > 20.6 µM

CCOC(=O)c1ccc(CSc2ncn[nH]2)o1
inactive: activity change, negative = inhibition [1] 0.882% | activity change, negative = inhibition [2] -2.95% | activity, negative = inhibition [3] 5.39% | Potency [4] > 20.6 µM

CCOC(=O)C(Oc1ccc(=O)[nH]n1)C(C)=O (stereo not given)
inactive: activity change, negative = inhibition [1] 3.6% | activity change, negative = inhibition [2] 5.95% | activity, negative = inhibition [3] 2.15% | Potency [4] > 20.6 µM

N#CCCN(C(=O)c1ccco1)c1ccccc1
inactive: activity change, negative = inhibition [1] -22.8% | activity change, negative = inhibition [2] 2.26% | activity, negative = inhibition [3] 9.28% | Potency [4] > 20.6 µM

CSc1nc2sc3c(c2c2nncn12)CCC3
inactive: activity change, negative = inhibition [1] -7.57% | activity change, negative = inhibition [2] -18% | activity, negative = inhibition [3] -3.42% | Potency [4] > 20.6 µM

CCc1c(C(=O)O)[nH]c2ccc(Br)cc12
inactive: activity change, negative = inhibition [1] 8.39% | activity change, negative = inhibition [2] -22% | activity, negative = inhibition [3] -0.02% | Potency [4] > 20.6 µM

COc1ccc(C2CC(=O)C(C=NCCN3CCOCC3)=C(O)C2)cc1 (stereo not given)
inactive: activity change, negative = inhibition [1] 18.9% | activity change, negative = inhibition [2] -9.07% | activity, negative = inhibition [3] -0.652% | Potency [4] > 20.6 µM

Cc1c(CCC#N)c(N2CCCCC2)n2c(nc3ccccc32)c1C#N
inactive: activity change, negative = inhibition [1] -4.98% | activity change, negative = inhibition [2] -11.4% | activity, negative = inhibition [3] 10.9% | Potency [4] > 20.6 µM

COCCn1c(SCc2c(F)cccc2Cl)nc2c1c(=O)[nH]c(=O)n2C
inactive: activity change, negative = inhibition [1] -17.8% | activity change, negative = inhibition [2] -0.711% | activity, negative = inhibition [3] -1.06% | Potency [4] > 20.6 µM
